# Many of the other results were omitted from the sample, so hits are more common in it than they were.
# DT40 TDP1 no CPT: qHTS for Inhibitors of human tyrosyl-DNA phosphodiesterase 1 (TDP1): qHTS in cells in absence of CPT. DT40 Tdp1-/- hTDP1 cells, no CPT, ATP luminescence, 48 h. Potency, µM (titrated, usually from 46.2 µM), hits mostly inhibitors. 420,000 compounds, 15% hits; note: nearly all actives have a fitted effect of over 55% in size
#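 Chicken DT40 Tdp1-/- cells stably complemented with human TDP1 were seeded at 400 cells/well with DMSO in place of 20 nM camptothecin. After compound pinning, cells grew at least 48 hr at 37 °C; viability read by CellTiter-Glo luminescence.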
# HT1080 IDH1KD tx: qHTS for induction of synthetic lethality in tumor cells producing 2HG: qHTS for the HT-1080-IDH1KD cell line; HT-1080 IDH1 knockdown viability, ATP luminescence, 48 h; Potency, µM (highest dose often 46.1 µM), usual class: cytotoxic; 360,000 compounds, 2% hits; AID 686971, 2013
#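 CellTiter-Glo luminescence after 48 h compound exposure at 37 degrees C of IDH1-knockdown HT-1080 cells in 5% FBS RPMI. %Activity scaled between DMSO wells and cell-free media wells, with curves fitted and assigned curve classes.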
# HT1080NT lethal: qHTS for induction of synthetic lethality in tumor cells producing 2HG: qHTS for the HT-1080-NT fibrosarcoma cell line. HT-1080-NT fibrosarcoma viability, CellTiter-Glo ATP luminescence, 48 h. 360,000 compounds, 1.6% hits. Potency, µM (titrated, usually from 46.1 µM), actives largely listed as cytotoxic;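 note: NT is the 2HG producing partner of a matched IDH1 knockdown line; nearly all actives have a fitted effect of over 55% in size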
#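 Viability by CellTiter-Glo luminescence after 48 h compound exposure at 37C of HT-1080-NT cells (750/well, RPMI, 5% FBS). % activity scaled between DMSO wells and medium-only wells, then curve-fitted and categorized by curve class.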
# 12-LOX inh: Primary qHTS assay for inhibitors of human arachidonate 12S-lipoxygenase (ALOX12): Round 2. purified 12hLO, xylenol orange hydroperoxide absorbance. Potency, µM (titrated, usually from 108 µM), hits mostly inhibitors. 580,000 compounds, 1.1% hits
# Target sequence (P18054 whole entry, looked up): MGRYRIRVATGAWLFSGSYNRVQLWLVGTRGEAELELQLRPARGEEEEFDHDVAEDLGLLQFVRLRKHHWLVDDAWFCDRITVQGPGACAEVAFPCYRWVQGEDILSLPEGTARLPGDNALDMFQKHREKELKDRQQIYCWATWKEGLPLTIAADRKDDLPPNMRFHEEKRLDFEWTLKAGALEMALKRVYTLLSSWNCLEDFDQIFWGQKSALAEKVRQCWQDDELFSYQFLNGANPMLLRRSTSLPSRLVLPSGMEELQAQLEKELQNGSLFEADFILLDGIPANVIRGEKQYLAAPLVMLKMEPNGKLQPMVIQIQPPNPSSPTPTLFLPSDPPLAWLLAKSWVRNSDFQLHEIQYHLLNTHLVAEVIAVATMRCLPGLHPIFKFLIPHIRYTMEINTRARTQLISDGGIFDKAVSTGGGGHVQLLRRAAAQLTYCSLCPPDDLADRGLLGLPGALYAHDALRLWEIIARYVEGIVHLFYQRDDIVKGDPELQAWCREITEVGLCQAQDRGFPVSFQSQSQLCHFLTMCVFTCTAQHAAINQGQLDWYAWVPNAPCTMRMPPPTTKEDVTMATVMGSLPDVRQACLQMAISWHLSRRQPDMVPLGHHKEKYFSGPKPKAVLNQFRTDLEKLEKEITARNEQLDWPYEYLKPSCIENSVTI
#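 Purified human 12hLO at 150 nM in 25 mM Hepes, 0.01% Triton X-100, pH 7.0, preincubated 15 min at room temperature with compound. Reaction started with 40 uM arachidonic acid, 30 min at room temperature. Hydroperoxide measured by Fe-xylenol orange, 573/405 nm absorbance ratio.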
# IL-1B inflam inh: qHTS for Inhibitors of Inflammasome Signaling: IL-1-beta AlphaLISA Primary Screen; AID 743279, 2014; THP-1 LPS/ATP IL-1B secretion, AlphaLISA, 16 h; active compounds read low; 360,000 compounds, 4.7% hits; activity change, % at 57.5 µM; in the data active = activity change below about -50%; inconclusive = mostly about -30% to -49%
#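 Secreted IL-1B measured by AlphaLISA bead assay after 16 h compound exposure of THP-1 cells; compounds (final up to 57.5 uM) added 1 h before LPS (250 ng/mL) and ATP (1.25 mM) stimulation; lower signal means less secretion.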
# TDP1 cell CPT: qHTS for Inhibitors of human tyrosyl-DNA phosphodiesterase 1 (TDP1): qHTS in cells in presence of CPT; chicken DT40 Tdp1-/-;hTDP1 cells + 20 nM CPT, ATP luminescence, 48 h; Potency, µM (top dose mostly 46.2 µM), usual class: inhibitors; 420,000 compounds, 12% hits; note: nearly all actives have a fitted effect of over 55% in size
#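 Cell growth measured by CellTiter-Glo luminescence after a minimum 48 h, 37 C compound exposure with 20 nM CPT in Tdp1-knockout DT40 cells stably expressing hTDP1, seeded 400/well; qHTS titration format.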
# Numbers stand for hits; i = inactive; ? = inconclusive; nt = no result given; ! = a repeat was not active. Unless noted, calls come from the whole dose curve; as a rule, active = well fitted curve in the direction sought with a large enough effect; inconclusive = small, poorly fitted or top-dose-only effect, or another doubt; inactive = no such curve, though single readings can be large; an effect the other way counts as inactive or inconclusive.
SMILES,DT40 TDP1 no CPT,HT1080 IDH1KD tx,HT1080NT lethal,12-LOX inh,IL-1B inflam inh,TDP1 cell CPT
CCn1c(C)c(C)c2cc(C(=O)NCCN3CCCCCC3)ccc21,?,i,i,?,i,?
CN(CC(=O)Nc1ccc(Cl)cc1)C1CCCCC1,?,i,i,?,i,i
O=S(=O)(Nc1nc2ccccc2nc1NC1CCCC1)c1ccc2c(c1)OCCO2,nt,nt,nt,i,nt,nt
CCCCCN(C(=O)CCC(=O)OCc1cc(C)ccc1C)c1c(N)n(CCCC)c(=O)[nH]c1=O,26µM,i,i,nt,-63,23µM
Cc1ccc(NC(=O)C2(C)CCCCC(=O)N2)cc1 (stereo not drawn),nt,nt,nt,i,nt,nt
Cc1ccc(CN2CCN(Cc3cnn(-c4ccc(Cl)cc4)c3)CC2CCO)o1 (stereo not drawn),?,i,i,?,-56.9,?
O=C(/C=C/c1ccc(Cl)cc1)c1cccnc1,8.2µM,?,i,?,?,5.8µM
O=C(Cn1cc(SCc2ccc(F)cc2)c2ccccc21)N1CCCCCC1,?,nt,nt,i,nt,?
COc1ccc(-c2nc(-c3ccccc3)c(-c3cc([N+](=O)[O-])ccc3C)[nH]2)cc1O,15µM,?,?,?,i,?
O=C(Nc1nccs1)c1nc[nH]c1C(=O)NCc1ccccc1,i,0.82µM,?,i,i,i
C=CCc1ccccc1OCC(O)CN1CCN(c2ccc(C)cc2)CC1 (stereo not drawn),?,?,i,0.56µM,?,?
COc1ccc(C(NC(=O)CC(C)(C)C)c2ccccc2)cc1 (stereo not drawn),nt,nt,nt,i,nt,nt
Cc1ccc(Cn2c(CCCO)nc3ccccc32)cc1,?,i,i,i,i,?
CN1CCN(C(=O)[C@@H]2CCC[C@@H](NC(=O)c3ccc(Cl)cc3)CN(C)C(=O)C2)CC1,nt,nt,nt,i,nt,nt
CS(=O)(=O)N(CC(=O)NCc1ccc2c(c1)OCO2)Cc1ccccc1,20.6µM,i,i,i,i,29.1µM
CCc1cccc(C)c1NC(=O)CN1CCCN(Cc2ccc(C)cc2)S1(=O)=O,10µM,nt,nt,i,nt,16µM
COC(=O)c1cc(=O)n(Cc2ccco2)c(=Nc2ccc(F)cc2)s1,?,?,23µM,nt,i,21µM
CCCN1C(C(=O)c2ccccc2)=C(OC(=O)c2ccc(OC)cc2)c2ccccc2S1(=O)=O,5.2µM,nt,nt,i,nt,5.2µM
O=[N+]([O-])c1ccc(Cl)c(CN2CCC(O)CC2)c1,i,i,i,i,i,i
CCOC(=O)C1=C(CSCC(=O)OC)NC(=O)NC1c1cc(C)ccc1C (stereo not drawn),i,i,i,i,i,i
C#CCSc1nnc(CSc2nc3ccccc3s2)n1-c1ccccc1,18.4µM,i,i,i,?,?
COc1cccc(Nc2nc(C(N)Cc3ccccc3)cs2)n1 (stereo not drawn),16.4µM,11.6µM,29.1µM,i,?,13µM
Cc1nc(-c2cccc(Cl)c2)sc1C(=O)N1CCN(Cc2ccc(C#N)cc2)CC1,nt,nt,nt,i,nt,nt
Cc1ccc(CNC(=O)CSc2ccc(-c3sc(-c4ccccc4)nc3C)nn2)cc1,i,nt,nt,?,nt,i
Cn1cc(C(=O)N2CCN(S(=O)(=O)c3ccc(Br)cc3)CC2)c2ccccc21,nt,nt,nt,i,nt,nt
